Experimental data published in PubChem BioAssay AID588664 (The Scripps Research Institute Molecular Screening Center, 2011).
The whole screen tested about 360,000 compounds, of which about 1,400 (0.39%) were called active. Rule as the data show it: active = inhibition above about 5% (passing the limit was not always enough); inactive = the rest. The sample as a whole holds a higher share of actives than the screen did.

Biological target: Tyrosine-protein kinase ABL1 (Homo sapiens) + Ras and Rab interactor 1 (Homo sapiens) (UniProt P00519+Q13671)
Assay: disruptors of human Abl and Rin1 association – biochemical, TR-FRET, primary screen (AID 588664)
Conditions: TR-FRET Rin1/Abl binding, at 7.35 µM, stronger effect = higher value

Chain of Tyrosine-protein kinase ABL1 (Homo sapiens) + Ras and Rab interactor 1 (Homo sapiens) (P00519 whole entry, looked up): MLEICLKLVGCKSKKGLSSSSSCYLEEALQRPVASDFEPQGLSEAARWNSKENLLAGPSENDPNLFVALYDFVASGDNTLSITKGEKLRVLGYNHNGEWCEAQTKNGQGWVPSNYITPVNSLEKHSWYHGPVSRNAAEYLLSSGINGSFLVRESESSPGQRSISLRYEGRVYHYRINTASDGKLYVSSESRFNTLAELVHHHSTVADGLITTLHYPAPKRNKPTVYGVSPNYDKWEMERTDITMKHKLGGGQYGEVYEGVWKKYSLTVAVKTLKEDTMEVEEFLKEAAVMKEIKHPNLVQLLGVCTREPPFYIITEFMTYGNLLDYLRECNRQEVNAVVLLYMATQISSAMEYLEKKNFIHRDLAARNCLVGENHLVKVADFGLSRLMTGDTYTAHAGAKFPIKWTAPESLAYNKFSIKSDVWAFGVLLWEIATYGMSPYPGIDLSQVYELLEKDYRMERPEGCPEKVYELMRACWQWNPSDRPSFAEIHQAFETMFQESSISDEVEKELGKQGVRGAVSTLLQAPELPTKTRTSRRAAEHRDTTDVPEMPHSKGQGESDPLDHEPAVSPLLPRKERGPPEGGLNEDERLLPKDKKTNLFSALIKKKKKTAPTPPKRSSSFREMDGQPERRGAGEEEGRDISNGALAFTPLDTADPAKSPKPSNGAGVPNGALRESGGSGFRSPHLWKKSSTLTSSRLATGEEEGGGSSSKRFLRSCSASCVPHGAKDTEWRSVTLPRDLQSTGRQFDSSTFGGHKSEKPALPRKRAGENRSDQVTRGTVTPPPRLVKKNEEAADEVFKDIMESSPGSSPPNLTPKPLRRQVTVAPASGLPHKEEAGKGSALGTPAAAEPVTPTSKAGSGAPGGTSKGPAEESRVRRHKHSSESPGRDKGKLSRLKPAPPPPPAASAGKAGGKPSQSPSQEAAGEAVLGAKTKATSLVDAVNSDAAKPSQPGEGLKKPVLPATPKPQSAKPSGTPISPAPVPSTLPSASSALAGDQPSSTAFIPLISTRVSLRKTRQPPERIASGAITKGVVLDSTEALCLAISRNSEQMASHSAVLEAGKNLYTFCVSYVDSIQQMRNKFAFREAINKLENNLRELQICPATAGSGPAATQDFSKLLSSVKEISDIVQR
Chain of Tyrosine-protein kinase ABL1 (Homo sapiens) + Ras and Rab interactor 1 (Homo sapiens) (Q13671 whole entry, looked up): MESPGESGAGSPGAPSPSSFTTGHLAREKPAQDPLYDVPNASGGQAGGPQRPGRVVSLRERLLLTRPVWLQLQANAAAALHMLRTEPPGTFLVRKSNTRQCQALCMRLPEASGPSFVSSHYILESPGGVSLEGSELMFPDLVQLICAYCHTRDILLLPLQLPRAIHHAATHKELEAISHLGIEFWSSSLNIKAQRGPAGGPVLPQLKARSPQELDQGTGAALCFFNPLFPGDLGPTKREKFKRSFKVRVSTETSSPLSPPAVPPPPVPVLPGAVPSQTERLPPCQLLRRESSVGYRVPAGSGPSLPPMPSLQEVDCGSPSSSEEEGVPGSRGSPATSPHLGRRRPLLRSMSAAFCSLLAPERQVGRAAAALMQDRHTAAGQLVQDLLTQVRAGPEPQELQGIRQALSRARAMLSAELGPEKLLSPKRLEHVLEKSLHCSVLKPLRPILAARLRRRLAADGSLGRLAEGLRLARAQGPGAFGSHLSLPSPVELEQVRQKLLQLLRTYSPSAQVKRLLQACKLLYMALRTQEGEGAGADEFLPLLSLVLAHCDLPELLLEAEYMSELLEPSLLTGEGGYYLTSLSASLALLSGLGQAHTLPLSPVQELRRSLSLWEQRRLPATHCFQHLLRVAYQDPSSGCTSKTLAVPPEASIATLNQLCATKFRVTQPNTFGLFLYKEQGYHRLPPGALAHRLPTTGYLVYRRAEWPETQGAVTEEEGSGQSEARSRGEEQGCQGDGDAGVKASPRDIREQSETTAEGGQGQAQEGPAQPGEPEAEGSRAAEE

SMILES	inhibition
O=c1[nH]nc(Cc2ccccn2)c2ccccc12	1.04% (inactive)
Cc1cccc(N(C)C(=O)CN2C(=O)COc3ccc(S(=O)(=O)N4CCCCCC4)cc32)c1	9.47% (active)
CN(CC(=O)NCCc1ccc(S(N)(=O)=O)cc1)CC(=O)Nc1ccc(Cl)cc1	2.85% (inactive)
NC(=O)C[C@@H]1NC(=O)CNC(=O)c2cc([N+](=O)[O-])cc(I)c2NCCC(C(N)=O)NC1=O (stereo partly specified)	-0.35% (inactive)
CC(C)CNS(=O)(=O)c1ccc(C(=O)Nc2ccc3c(c2)OCO3)cc1	12.8% (active)
COC(=O)c1c(NC(=O)c2ccc(S(=O)(=O)N3CCOCC3)cc2)sc2c1CCN(C(C)C)C2	5.81% (inactive)
O=C(c1ccc(NS(=O)(=O)c2ccc3[nH]c(=O)[nH]c3c2)cc1)N1CCCCC1	2.64% (inactive)
COc1ccc(-c2cc(C(F)(F)F)n3nc(C(=O)N4CCOCC4)c(Cl)c3n2)cc1	0.58% (inactive)
O=C1NC[C@@H](c2ccccc2)OC(=O)[C@H](Cc2ccc(F)cc2)CC/C=C/C[C@H]1CC(=O)N(CCO)Cc1ccccc1	-0.64% (inactive)
O=C1CC2(CCCCC2)Oc2ccc(OCC(=O)N3CCOCC3)cc21	-3.03% (inactive)
CNC1(c2nnnn2-c2c(C)cccc2C)CCOC(C)(C)C1 (stereo unspecified)	-2.89% (inactive)
COc1ccc(NC(=O)C(C)N2c3cccc4cccc(c34)S2(=O)=O)c(OC)c1 (stereo unspecified)	0.54% (inactive)
COC(=O)C1=C(N)Oc2c(oc(CO)cc2=O)C1c1c(F)cccc1Cl (stereo unspecified)	1.15% (inactive)
CC(=O)c1ccc(NC(=O)c2sc3nc4n(c(=O)c3c2C)CCCCC4)cc1	0.85% (inactive)
C[C@@H]1CN([C@H](C)CO)S(=O)(=O)c2ccc(C#C[C@@H](C)O)cc2O[C@@H]1CN(C)Cc1ccc(-c2ccccc2)cc1	36.5% (active)
CNS(=O)(=O)c1ccc(NC(=O)Nc2ccc3c(c2)OCO3)cc1	-0.38% (inactive)

SMILES	inhibition
CC12CCC(=O)C=C1CCC1C2C(O)CC2(C)C1CCC2(O)C(O)CO (stereo unspecified)	4.13% (inactive)
CN(C(=O)c1ccc(NC(=O)Cc2cccc(NC(=O)C3CCN(C(=O)c4ccccc4)CC3)c2)cc1)C1CC1	16.1% (active)
CCc1ccccc1NC(=S)N(CCN1CCCCCC1)Cc1ccco1	-2.14% (inactive)
COc1ccc(NC(=O)CSCc2ccc([N+](=O)[O-])cc2)cc1OC	0.28% (inactive)
OCC(CO)(CO)NCc1ccc(-c2ccccc2)cc1	-1.05% (inactive)
Cc1cc(=O)oc2cc(OCC(=O)N3CCN(c4ccc(F)cc4)CC3)c(Cl)cc12	-4.94% (inactive)
CCCCCN(C(=O)CCC(=O)OCCOc1ccc(OC)cc1)c1c(N)n(CCCC)c(=O)[nH]c1=O	1.88% (inactive)
Cc1sc2ncn(CC(=O)NCCN(C)C)c(=O)c2c1S(=O)(=O)N1CCC(C)CC1	-2.5% (inactive)
C[C@H](NC(=O)[C@@H]1Cc2ccccc2CN1C(=O)OC(C)(C)C)C(=O)NC1CCCC1	-1% (inactive)
CN(C(=O)c1cccc(NC(=O)Cc2cccc(NC(=O)C3CCCN(C(=O)C4CC4)C3)c2)c1)C1CCC1 (stereo unspecified)	1.65% (inactive)
COCCNc1ncnc2c1ncn2[C@H]1CN(Cc2ccc(OC)cc2)C[C@@H](CO)O1	-1.27% (inactive)
CCOC(=O)CN(C(=O)COc1nc(C)cc(C)c1C#N)c1ccc(Cl)cc1	6.34% (active)
Oc1cccc2cc(-c3ccncc3)cnc12	13.3% (active)
Fc1cccc(Cl)c1COc1ccc(-c2nnco2)cc1	0.01% (inactive)
Cc1nn(CC#N)c(=O)n1N(C)c1ncc(C(F)(F)F)cc1Cl	2.69% (inactive)
